PubChem BioAssay (Tox21)
Values joined by “and” are separate entries in the source; they are usually repeats but may differ in a detail not shown here. Identical values can stand only once. Where a structure was tested more than once in an assay, its records may differ in their call. Active and inactive are the calls of the source. Where a call stands in place of a potency, no number is given. Unless noted, calls come from the whole dose curve; as a rule, active = well fitted curve in the direction sought with a large enough effect in the repeat runs; inconclusive = weak or mixed curves; inactive = no such curve, though single readings can be large; an effect the other way counts as inactive or inconclusive.

Key:
[1] = qHTS assay to identify small molecule antagonists of the glucocorticoid receptor (GR) signaling pathway - cell viability counter screen (AID 720693); note: nearly all actives have a fitted effect of over 55% in size
[2] = qHTS assay for identifying genotoxic compounds that show differential cytotoxicity against isogenic chicken DT40 cell lines with known DNA damage response pathways - Rev3 mutant cell line (AID 743014); note: nearly all actives have a fitted effect of over 55% in size; note: potency is the fitted concentration of half-maximal effect
[3] = qHTS assay for identifying genotoxic compounds that show differential cytotoxicity against isogenic chicken DT40 cell lines with known DNA damage response pathways - Rad54/Ku70 mutant cell line (AID 743015); note: nearly all actives have a fitted effect of over 60% in size; note: potency is the fitted concentration of half-maximal effect
[4] = qHTS assay to identify small molecule antagonists of the androgen receptor (AR) signaling pathway - cell viability counter screen (AID 743033; note: nearly all actives have a fitted effect of over 45% in size; note: potency is the fitted concentration of half-maximal effect)
[5] = qHTS assay to identify small molecule antagonists of the androgen receptor (AR) signaling pathway using the MDA cell line - cell viability counter screen (AID 743041; note: nearly all actives have a fitted effect of over 45% in size)
In short: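 Using the breast carcinoma line MDA-kb2 AR-luc, test chemicals were co-incubated with R1881 for 16 h; CellTiter-Fluor reagent, added at 15.5 h, provided a fluorescence measure of live cells.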

[6] = qHTS assay to identify small molecule antagonists of the thyroid receptor (TR) signaling pathway (AID 743065); note: nearly all actives have a fitted effect of over 55% in size; note: potency is the fitted concentration of half-maximal effect
In short: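 Antagonism measured as loss of luciferase signal in GH3 cells stably carrying a TRE-luciferase reporter, co-treated with compound and T3 (1 nM final) for 23.5 h at 37 C. Viability was read in the same well by CellTiter-Fluor.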

[7] = test system: thyroid hormone receptor (rat, GH3 cells); assay: qHTS assay to identify small molecule agonists of the thyroid receptor (TR) signaling pathway (AID 743066; calls by dose curve)
[8] = molecular target: Estrogen receptor (Homo sapiens) (UniProt P03372); assay: qHTS assay to identify small molecule antagonists of the estrogen receptor alpha (ER-alpha) signaling pathway (AID 743069; active = well fitted curve in the direction sought with a large enough effect in the signal ratio in the repeat runs, not every such curve was filed as active; inconclusive = weak or mixed curves, or effect the other way; inactive = no such curve, though single readings can be large or run the other way; the % refers to the signal ratio)
Chain of Estrogen receptor (Homo sapiens) (P03372 whole entry, looked up): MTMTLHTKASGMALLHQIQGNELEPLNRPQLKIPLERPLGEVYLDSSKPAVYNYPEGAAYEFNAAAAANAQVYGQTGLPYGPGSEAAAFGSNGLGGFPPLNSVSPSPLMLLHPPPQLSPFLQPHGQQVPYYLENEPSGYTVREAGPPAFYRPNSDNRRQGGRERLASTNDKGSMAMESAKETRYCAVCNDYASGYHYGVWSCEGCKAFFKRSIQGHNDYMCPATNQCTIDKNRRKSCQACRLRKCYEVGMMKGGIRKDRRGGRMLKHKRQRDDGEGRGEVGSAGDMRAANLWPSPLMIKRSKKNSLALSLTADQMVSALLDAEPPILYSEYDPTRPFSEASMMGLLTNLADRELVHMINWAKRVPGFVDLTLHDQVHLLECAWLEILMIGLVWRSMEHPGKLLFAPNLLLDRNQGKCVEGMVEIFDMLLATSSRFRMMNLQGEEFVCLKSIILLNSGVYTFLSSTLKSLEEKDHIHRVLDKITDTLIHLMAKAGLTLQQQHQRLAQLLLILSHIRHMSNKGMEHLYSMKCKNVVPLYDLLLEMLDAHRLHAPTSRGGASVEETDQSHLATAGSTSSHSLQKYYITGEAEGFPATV
In short: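 Fluorescence intensity from a beta-lactamase FRET substrate served as the read-out. Cells: HEK293 with stably integrated ER-alpha-UAS-bla reporter. Agonist 17beta-estradiol was co-added with compounds; incubation 18 hr at 37C, substrate 2 hr at room temperature.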

[9] = molecular target: Estrogen receptor (Homo sapiens) (UniProt P03372); assay: qHTS assay to identify small molecule agonists of the estrogen receptor alpha (ER-alpha) signaling pathway (AID 743075; calls by dose curve; note: potency is the fitted concentration of half-maximal effect)
[10] = molecular target: Estrogen receptor (Homo sapiens) (UniProt P03372); assay: qHTS assay to identify small molecule agonists of the estrogen receptor alpha (ER-alpha) signaling pathway using the BG1 cell line (AID 743079); note: nearly all actives have a fitted effect of over 20% in size; note: potency is the fitted concentration of half-maximal effect
[11] = qHTS assay to identify small molecule antagonists of the estrogen receptor alpha (ER-alpha) signaling pathway using the BG1 cell line (AID 743080; calls by dose curve;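 note: BG1 cells stimulated with 17beta-estradiol alongside compound; nearly all actives have a fitted effect of over 25% in size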)
In short: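 Luciferase inhibition measured with ONE-Glo after 30 min at RT in BG1Luc4E2 cells given test compounds and 17beta-estradiol for 21.5 h at 37 C; CellTiter-Fluor viability read in the same wells beforehand.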

[12] = qHTS assay to identify small molecule antagonists of the estrogen receptor alpha (ER-alpha) signaling pathway using the BG1 cell line - cell viability counter screen (AID 743081);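 note: compound given together with 17beta-estradiol as the ER stimulus; nearly all actives have a fitted effect of over 45% in size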
Aromatase (Homo sapiens) = Aromatase (Homo sapiens) (UniProt P11511); assay: qHTS assay to identify aromatase inhibitors (AID 743083); note: nearly all actives have a fitted effect of over 55% in size
Chain of Aromatase (Homo sapiens) (P11511 whole entry, looked up): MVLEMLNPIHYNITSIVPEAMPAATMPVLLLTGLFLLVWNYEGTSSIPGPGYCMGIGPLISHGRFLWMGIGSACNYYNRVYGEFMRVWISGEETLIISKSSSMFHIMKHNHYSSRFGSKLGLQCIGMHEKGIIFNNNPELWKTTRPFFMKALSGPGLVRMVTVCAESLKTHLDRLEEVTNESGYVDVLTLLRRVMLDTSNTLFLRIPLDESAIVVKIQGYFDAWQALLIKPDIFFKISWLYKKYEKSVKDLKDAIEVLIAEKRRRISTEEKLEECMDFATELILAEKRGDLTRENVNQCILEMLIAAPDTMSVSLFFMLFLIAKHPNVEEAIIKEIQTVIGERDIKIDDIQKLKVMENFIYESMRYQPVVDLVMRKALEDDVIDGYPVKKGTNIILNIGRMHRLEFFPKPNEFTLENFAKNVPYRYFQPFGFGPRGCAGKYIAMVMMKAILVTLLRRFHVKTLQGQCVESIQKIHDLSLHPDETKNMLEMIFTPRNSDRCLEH

[13] = qHTS assay for identifying genotoxic compounds that show differential cytotoxicity against isogenic chicken DT40 cell lines with known DNA damage response pathways - wild type cell line (AID 743012); note: nearly all actives have a fitted effect of over 60% in size; note: potency is the fitted concentration of half-maximal effect
In short: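 Endpoint: CellTiter-Glo luminescence, 30 min RT. Cells: wild type DT40, 300/well. Exposure: compounds in DMSO, 40 h, 37 C/5% CO2, after ~0.5 h pre-incubation.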

[14] = molecular target: Androgen receptor (Homo sapiens) (UniProt P10275); assay: qHTS assay to identify small molecule antagonists of the androgen receptor (AR) signaling pathway (AID 743035; active = well fitted inhibition curve with a large enough effect in the signal ratio in the repeat runs, not every such curve was filed as active; inconclusive = weak or mixed curves, or effect the other way; inactive = no such curve, though single readings can be large or run the other way; the % refers to the signal ratio)
Chain of Androgen receptor (Homo sapiens) (P10275 whole entry, looked up): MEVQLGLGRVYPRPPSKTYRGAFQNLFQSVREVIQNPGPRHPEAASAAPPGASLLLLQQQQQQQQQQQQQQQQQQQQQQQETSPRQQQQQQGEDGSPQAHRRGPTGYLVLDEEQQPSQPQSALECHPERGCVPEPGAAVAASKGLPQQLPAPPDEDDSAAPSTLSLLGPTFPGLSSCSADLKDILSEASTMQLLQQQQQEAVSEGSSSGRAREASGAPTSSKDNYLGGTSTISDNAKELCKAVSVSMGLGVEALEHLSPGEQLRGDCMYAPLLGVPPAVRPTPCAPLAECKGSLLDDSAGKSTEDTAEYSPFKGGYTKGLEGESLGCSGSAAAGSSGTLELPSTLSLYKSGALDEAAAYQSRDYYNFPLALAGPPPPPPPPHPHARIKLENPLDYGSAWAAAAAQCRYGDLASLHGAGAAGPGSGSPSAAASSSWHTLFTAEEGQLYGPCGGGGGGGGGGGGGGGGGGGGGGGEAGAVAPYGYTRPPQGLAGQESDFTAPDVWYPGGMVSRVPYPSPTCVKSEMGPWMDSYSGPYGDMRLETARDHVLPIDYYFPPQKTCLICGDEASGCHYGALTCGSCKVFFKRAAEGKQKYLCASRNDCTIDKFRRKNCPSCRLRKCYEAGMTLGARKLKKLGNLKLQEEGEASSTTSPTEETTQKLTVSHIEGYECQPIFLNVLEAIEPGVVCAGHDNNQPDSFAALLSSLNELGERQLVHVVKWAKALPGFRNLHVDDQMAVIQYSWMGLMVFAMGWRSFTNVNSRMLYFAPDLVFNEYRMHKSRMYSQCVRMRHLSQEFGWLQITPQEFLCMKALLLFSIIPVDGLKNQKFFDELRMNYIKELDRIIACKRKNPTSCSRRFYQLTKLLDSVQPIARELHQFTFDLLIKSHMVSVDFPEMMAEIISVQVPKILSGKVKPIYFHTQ
In short: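 R1881 agonist challenge of a HEK293 UAS-beta-lactamase AR reporter line in the presence of compound (16 h, 37C); signal taken as FRET fluorescence after 2 h with LiveBLAzer B/G substrate at room temperature.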

[15] = molecular target: Androgen receptor (Homo sapiens) (UniProt P10275); assay: qHTS assay to identify small molecule agonists of the androgen receptor (AR) signaling pathway (AID 743036; active = well fitted activation curve with a large enough effect in the signal ratio in the repeat runs, with a control signal flat, not every such curve was filed as active; inconclusive = weak or mixed curves, or effect the other way; inactive = no such curve, though single readings can be large or run the other way; the % refers to the signal ratio; note: potency is the fitted concentration of half-maximal effect)
In short: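 AR-bla HEK293 cells, 2,000/well; 4 h preincubation 37C/5% CO2; compound (DMSO) 16 h at 37C; LiveBLAzer B/G FRET substrate 2 h RT; fluorescence intensity read-out.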

[16] = molecular target: Androgen receptor (Homo sapiens) (UniProt P10275); assay: qHTS assay to identify small molecule agonists of the androgen receptor (AR) signaling pathway using the MDA cell line (AID 743040; note: nearly all actives have a fitted effect of over 20% in size; note: potency is the fitted concentration of half-maximal effect); conditions: MDA-kb2 AR-luc cells, MMTV luciferase, 16 h; activity change: at 70.3 µM (top of the series), stronger effect = higher value
In short: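 Stable MMTV-luciferase reporter in MDA-kb2 cells; note the promoter carries GR as well as AR response elements. 16 h compound treatment, 37C, 0% CO2; ONE-Glo luminescence endpoint.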

[17] = molecular target: Androgen receptor (Homo sapiens) (UniProt P10275); assay: qHTS assay to identify small molecule antagonists of the androgen receptor (AR) signaling pathway using the MDA cell line (AID 743042; note: nearly all actives have a fitted effect of over 55% in size; note: potency is the fitted concentration of half-maximal effect)
In short: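 Antagonist mode: compounds plus R1881 agonist added to MDA-kb2 AR-luc cells, incubated 16 h at 37C. Luciferase reporter luminescence quantified, with multiplexed CellTiter-Fluor readout for cell viability.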

[18] = qHTS assay to identify small molecule antagonists of the estrogen receptor alpha (ER-alpha) signaling pathway - cell viability counter screen (AID 743074; calls by dose curve; note: nearly all actives have a fitted effect of over 45% in size; note: potency is the fitted concentration of half-maximal effect)
[19] = qHTS assay to identify small molecule antagonists of the thyroid receptor (TR) signaling pathway - cell viability counter screen (AID 743064); note: nearly all actives have a fitted effect of over 50% in size; note: potency is the fitted concentration of half-maximal effect
In short: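 GH3.TRE-Luc cells, 4 h pre-plating; cpd + T3 1 nM final; 37 °C 23.5 h; CellTiter-Fluor 30 min; fluorescence read.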

| Compound | Potency [1] | Potency [2] | Potency [3] | Potency [4] | Potency [5] | Potency [6] | Potency [7] | Potency [8] | Potency [9] | Potency [10] | Potency [11] | Potency [12] | Potency (Aromatase (Homo sapiens)) | Potency [13] | Potency [14] | Potency [15] | Potency [16] | Potency [17] | Potency [18] | Potency [19] |
| --- | --- | --- | --- | --- | --- | --- | --- | --- | --- | --- | --- | --- | --- | --- | --- | --- | --- | --- | --- | --- |
| CCCCOCCOP(=O)(OCCOCCCC)OCCOCCCC | inactive | 54.5 µM (active) | 48.6 µM (active) | inactive | inactive | 24.4 µM (active) and 19.3 µM (active) | inactive | inactive | inactive | inactive | inactive | inactive | inactive |  |  |  |  |  |  |  |
| CCN(CC)C(=O)/C(Cl)=C(\C)OP(=O)(OC)OC |  | inactive | inactive | inactive | inactive | inactive | inactive | inactive | inactive | inactive | inactive | inactive | inactive | inactive | inactive | inactive | inactive | inactive | inactive |  |
| Cc1c(COC(=O)[C@@H]2[C@H](/C=C(\Cl)C(F)(F)F)C2(C)C)cccc1-c1ccccc1 | inactive | inactive | inactive | inactive | inactive | 15 µM (active) and 15.3 µM (active) | inactive | inactive | inactive | inactive |  | inactive | inactive | inactive |  |  |  |  | 26.9 µM (active) |  |
| C=CCc1ccc(OC)cc1 | inactive | 26.5 µM (active) | inactive | inactive | inactive | inactive | inactive |  |  |  |  | inactive | inactive | inactive |  |  |  |  | inactive |  |
| C=CCc1ccc2c(c1)OCO2 | inactive | inactive | inactive | inactive | inactive | inactive | inactive |  |  |  |  | inactive | inactive | inactive |  |  |  |  | inactive |  |
| CCC(CC)Nc1c([N+](=O)[O-])cc(C)c(C)c1[N+](=O)[O-] | inactive | inactive | inactive and 54.4 µM (active) | inactive | inactive |  | inactive |  |  |  |  | inactive |  |  |  |  |  |  | inactive |  |
| c1ccc(NNc2ccccc2)cc1 | inactive | 24.3 µM (active) | inactive and 27.3 µM (active) | inactive | inactive | 68.6 µM (active) | inactive |  |  |  |  | inactive |  | inactive and 30.6 µM (active) |  |  |  |  | inactive |  |
| CCCCNC(=O)n1c(NC(=O)OC)nc2ccccc21 | inactive | 5.42 µM (active) and 6.86 µM (active) | 6.82 µM (active) and 8.63 µM (active) |  | inactive | 7.66 µM (active) and 8.63 µM (active) | inactive | inactive | inactive | 34.4 µM (active) | inactive | inactive | inactive | 9.64 µM (active) and 8.63 µM (active) |  | inactive | inactive | inactive | inactive |  |
| Nc1c(Cl)cc([N+](=O)[O-])cc1Cl | inactive | inactive and 61.1 µM (active) | inactive and 61.1 µM (active) |  | inactive | inactive | inactive | inactive | inactive | inactive | inactive | inactive | inactive |  |  | inactive | inactive | inactive and 61.1 µM (active) | inactive | inactive |
| c1ccc(-c2cccc(-c3ccccc3)c2)cc1 | inactive |  |  | inactive | inactive | inactive | inactive | inactive | inactive | 21.9 µM (active) and 10.9 µM (active) |  | inactive | inactive |  |  |  |  |  | inactive | inactive |
| CCOP(=S)(OCC)O/N=C(\C#N)c1ccccc1 | inactive | inactive | inactive | inactive | inactive | inactive | inactive |  |  |  |  | inactive | inactive | inactive |  |  |  |  | inactive |  |
| CC(C)(OOC(C)(C)c1ccccc1)c1ccccc1 | inactive |  | 30.6 µM (active) | inactive | inactive | 53.7 µM (active) and 43.3 µM (active) | inactive |  |  |  |  | inactive | inactive | inactive and 54.5 µM (active) | inactive | inactive | inactive | inactive | inactive | 42.7 µM (active) |
| CCN(CC)N=O | inactive | inactive | inactive | inactive | inactive | inactive | inactive |  |  |  |  | inactive | inactive | inactive |  |  |  |  | inactive |  |
| CCC(=O)O[C@H]1CC[C@H]2[C@@H]3CCC4=CC(=O)CC[C@]4(C)[C@H]3CC[C@]12C |  | 11.4 µM (active) and 17.2 µM (active) | 12.7 µM (active) and 21.7 µM (active) | inactive and 49 µM (active) | inactive |  | inactive |  | 3.23 µM [inconclusive] (active) and 3.47 µM [inconclusive] (active) | 22.7 nM (active) and 34.4 nM (active) | inactive | inactive | inactive | 10.1 µM (active) and 19.3 µM (active) |  | 0.0039 µM (active) | 1.3 nM (active) and 1.7 nM (active) | inactive | inactive | inactive and 43.3 µM (active) |
